Data on 20 compounds can be found in PubChem BioAssay (NCATS).

Test [1] concerns the target Glutathione peroxidase 1 (Homo sapiens) (UniProt P07203). As to the kind of experiment: Primary qHTS Assay for Inhibitors of Recombinant Selenoprotein Glutathione Peroxidase 1 (GPX1) (AID 1845191). Note: nearly all actives have a fitted effect of over 65% in size. An outline of the steps:
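Recombinant GPX1 (10 nM final) was preincubated with compound for 30 min at room temperature, then reacted with 1 mM GSH, 0.5 mM CHP, 0.5 mM NADPH and 100 nM glutathione reductase; NADPH fluorescence (340/450 nm) was read at 0 and 15 min.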
A general note: qHTS replaces the single test concentration by a dilution series.

Test [2] addresses Phospholipid hydroperoxide glutathione peroxidase GPX4 (Homo sapiens) (UniProt P36969). As to the kind of experiment: Primary qHTS Assay for Inhibitors of Recombinant Selenoprotein Glutathione Peroxidase 4 (GPX4) (AID 1845192). Note: nearly all actives have a fitted effect of over 65% in size. The method in brief:
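GR-coupled readout: 100 nM GR, 1 mM GSH, 0.5 mM NADPH; NADPH fluorescence (ex 340/em 450 nm) read at t=0 and after 15 min RT. GPX4 200 nM, preincubated 30 min with compound; substrate 0.5 mM CHP.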

Test [3] has as its target Luciferin 4-monooxygenase (Photinus pyralis) (UniProt P08659). As to the kind of experiment: Primary firefly luciferase (FLuc) qHTS assay for identification of artifact compounds. (AID 1845220). Note: nearly all actives have a fitted effect of over 60% in size. Note: potency is the fitted concentration of half-maximal effect. The method in brief:
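In this counter-screen for luciferase artifacts, test compounds met substrate (10 uM each luciferin and ATP) before 10 nM enzyme started the reaction. Light output was measured 5 min later.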

The nature of test [4]: Primary fluorescence-based thiol-reactive (MSTI) qHTS assay for identification of artifact compounds. (AID 1845221). Note: nearly all actives have a fitted effect of over 65% in size. Note: potency is the fitted concentration of half-maximal effect. The method in brief:
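Thiol-reactive compounds detected by quenching of 4 uM MSTI fluorescence (525/598 nm) after 1 h room-temperature dark incubation in PBS pH 7.4, 2% DMSO. qHTS titration; percent inhibition Hill-fitted against Acetyl-MSTI/MSTI controls.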

The subject of test [5] is Nanoluciferase (engineered Oplophorus gracilirostris luciferase). As to the kind of experiment: Primary Nanoluciferase (NLuc) qHTS assay for identification of artifact compounds. (AID 1845222).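 Note: NLuc secreted into diluted conditioned medium of S16 cells; series mostly up to about 54 µM.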 An outline of the steps: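 Using secreted nanoluciferase in S16 culture medium (0.22 um filtered, 1:55 dilution), compounds were preincubated 15 min at RT. Signal was generated with Nano-Glo reagent (1:100) over 5 min.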

Test [6] in a line: Primary redox qHTS assay for identification of artifact compounds. (AID 1845223). The method in brief:
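Amplex Red (25 uM) and HRP (250 mU/mL) in HBSS, with compounds for 15 min, then 250 uM DTT for 30 min, room temperature, dark. Fluorescence 525/598 nm read; normalized to DMSO and 10 uM DA3003; Hill fit.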

Unmarked numbers belong to inactive results. Inconclusive results are not listed. The source made the active and inactive calls. Calls come from the whole dose curve; as a rule, active = well fitted curve in the direction sought with a large enough effect; inconclusive = small, poorly fitted or top-dose-only effect, or another doubt; inactive = no such curve, though single readings can be large; an effect the other way counts as inactive or inconclusive.

Sequence of Phospholipid hydroperoxide glutathione peroxidase GPX4 (Homo sapiens) (P36969 whole entry, looked up): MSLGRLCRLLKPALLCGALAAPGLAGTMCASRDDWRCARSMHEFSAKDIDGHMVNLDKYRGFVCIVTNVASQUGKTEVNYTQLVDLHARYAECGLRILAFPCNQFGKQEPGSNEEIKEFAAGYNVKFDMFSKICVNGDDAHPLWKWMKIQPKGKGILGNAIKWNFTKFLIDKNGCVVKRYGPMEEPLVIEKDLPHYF
Sequence of Glutathione peroxidase 1 (Homo sapiens) (P07203 whole entry, looked up): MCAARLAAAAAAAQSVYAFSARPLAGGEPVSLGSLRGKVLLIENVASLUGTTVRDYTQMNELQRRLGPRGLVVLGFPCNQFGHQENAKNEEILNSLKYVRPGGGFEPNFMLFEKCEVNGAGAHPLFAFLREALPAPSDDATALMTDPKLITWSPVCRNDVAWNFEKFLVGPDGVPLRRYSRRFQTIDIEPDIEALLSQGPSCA

`COC(=O)C[C@H]1C(C)(C)[C@H](OC(=O)C(C)C)[C@@]2(O)C(=O)[C@]1(C)C1CC[C@]3(C)C(CC(=O)O[C@H]3c3ccoc3)[C@]13O[C@@H]32` (stereo not given in full): the Potency entry in test [1], in test [2], in test [3], in test [4], in test [5] and in test [6] was “inactive” each time.
In the case of `COc1ccc(-c2nc(-c3ccc(-c4cccc(Cl)c4)o3)[nH]c2-c2ccc(OC)cc2)cc1`, the Potency result in test [1], in test [2], in test [3], in test [5] and in test [6] was “inactive” in each case. Also, the Potency in test [4] was 4.23 µM (active).
Regarding `CC(=O)O[C@]1(C(C)=O)CC[C@H]2[C@@H]3C[C@H](C)C4=CC(=O)C=C[C@]4(C)[C@@]3(F)[C@@H](O)C[C@@]21C`, the Potency entry in test [1], in test [2], in test [3], in test [4], in test [5] and in test [6] was “inactive” throughout.
On to `CC(=O)O[C@H]1CC[C@@]2(C)C(CC[C@@H](C)[C@]23Cc2c(O)cc4c(c2O3)CN([C@@H](CCC(=O)O)C(=O)O)C4=O)C1(C)C` (stereo not given in full), for which the Potency entry in test [1], in test [2], in test [3], in test [4], in test [5] and in test [6] was “inactive” throughout.
Consider `Nc1nc2c(c(=O)[nH]1)C[C@@H](CCc1ccc(C(=O)N[C@@H](CCC(=O)O)C(=O)O)cc1)CN2`, for which the Potency entry in test [1], in test [2], in test [3], in test [4], in test [5] and in test [6] was “inactive” in each case.
Turning to `O=C(NCc1ccc(S(=O)(=O)c2cc(F)cc(F)c2)cc1)c1ccc2nccn2c1`, the Potency result in test [1], in test [2], in test [3], in test [4], in test [5] and in test [6] was “inactive” throughout.
`CO[C@H]1/C=C/[C@@](C)(O)/C=C/C(=O)O[C@H](C)[C@@H](C)CC/C=C/1C`: the Potency result in test [1], in test [2], in test [3], in test [4], in test [5] and in test [6] was “inactive” each time.
In the case of `CC1(C)C[C@H](O)C[C@@]2(C)OC(=O)C=C12`, the Potency result in test [1], in test [2], in test [3], in test [5] and in test [6] was “inactive” each time. For the same compound, the Potency in test [4] was 39.8 µM (active).
In the case of `C[C@@H]1O[C@@H](OC[C@H]2O[C@@H](Oc3cc(O)cc4c3C(=O)C(O)(Cc3ccc(O)cc3)O4)[C@H](O)[C@@H](O)[C@@H]2O)[C@H](O)[C@H](O)[C@H]1O` (stereo not given in full), the Potency result in test [1], in test [2], in test [3], in test [4], in test [5] and in test [6] was “inactive” throughout.
Take `C=C1CCC[C@]2(C)CC[C@@H](C(=C)C(=O)O)[C@H](O)[C@@H]12`: the Potency entry in test [1], in test [2], in test [3], in test [4], in test [5] and in test [6] was “inactive” each time.
In the case of `COc1ccc(-c2ccc(-c3cn(C(=O)N4CCCCC4c4ccccc4)nn3)cc2)cc1` (stereo not given), the Potency result in test [1], in test [2], in test [3], in test [4], in test [5] and in test [6] was “inactive” each time.
On to `CC[C@H]1OC(=O)[C@](C)(F)C(=O)[C@H](C)[C@@H](O[C@@H]2O[C@H](C)C[C@H](N(C)C)[C@H]2O)[C@](C)(OC)C[C@@H](C)C(=O)[C@@H](C)[C@H]2N(CCCCn3cc(-c4cccc(N)c4)nn3)C(=O)O[C@]12C`, for which the Potency entry in test [1], in test [2], in test [3], in test [4], in test [5] and in test [6] was “inactive” in each case.
With `CC(=O)O[C@@H]1C[C@H](O)[C@@]23CO[C@H](O)[C@]1(C)C2C[C@@H](O)[C@]1(C)C3C(=O)[C@H](OC(C)=O)[C@@]2(C)[C@H](c3ccoc3)C[C@H]3O[C@]321` (stereo not given in full), the Potency entry in test [1], in test [2], in test [3], in test [4], in test [5] and in test [6] was “inactive” in each case.
For the compound `C=C1CC[C@@H]2[C@](C)(CO[C@@H]3O[C@H](CO)[C@@H](O)[C@H](O)[C@H]3O)[C@H](O)CC[C@@]2(C)[C@@H]1C/C=C1/C(=O)OC[C@H]1O`, the Potency entry in test [1], in test [2], in test [3], in test [5] and in test [6] was “inactive” in each case. In addition, the Potency in test [4] was 13 µM (active).
Consider `C=C[C@]1(C)C=C2CCC3C(C)(CCC[C@@]3(C)C(=O)O)C2CC1` (stereo not given in full), for which the Potency result in test [1], in test [2], in test [3], in test [4], in test [5] and in test [6] was “inactive” in each case.
As to `COc1cc(/C=C/C=O)cc(OC)c1O[C@@H]1O[C@H](CO)[C@@H](O)[C@H](O)[C@H]1O`, the Potency entry in test [1], in test [2], in test [3], in test [5] and in test [6] was “inactive” each time. In test [4], the Potency is 14.7 µM (active).
In the case of `Cn1ncnc1COc1nn2c(-c3cc(F)ccc3F)nnc2cc1C(C)(C)C`, the Potency result in test [1], in test [2], in test [3], in test [4], in test [5] and in test [6] was “inactive” in each case.
In the case of `COc1ccc(C(=O)Nc2ncc(-c3ccc(C(=O)O)cc3)s2)cc1`, the Potency entry in test [1], in test [2], in test [4], in test [5] and in test [6] was “inactive” each time. Further, in test [3], the Potency was 2.69 µM (active).
With `CCC(C)C(=O)OC1CC(O)C23C4OCC5(C(O)CC2C1(C)C(O)O4)C3C(=O)CC1(C)C(c2ccoc2)CC2OC215` (stereo not given), the Potency entry in test [1], in test [2], in test [3], in test [4], in test [5] and in test [6] was “inactive” each time.
For `CC[C@@](C)(Nc1ccnc(-c2c[nH]c3ncccc23)n1)C(=O)NCC(F)(F)F`, the Potency result in test [1], in test [2], in test [3], in test [4], in test [5] and in test [6] was “inactive” in each case.
